# High-throughput results from PubChem BioAssay.
# PI5P4Ka inh: blocks human PI5P4K alpha kinase activity; P48426; PI5P4Kalpha enzyme, ADP-Glo luminescence, 60 min; stronger effect = lower value; actives 1.2% (n = 330,000); max response, %; active means max response of -50% or lower; inconclusive means between -30% and -50%; inactive means -30% or higher; further: value at the top dose of about 77 µM; on the % scale 0 is the no-effect control and ±100 the full control effect
#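 PI5P4Kalpha ADP-Glo assay; 5 microM ATP final; 60 min RT reaction; HEPES pH 7.4/EGTA/CHAPS, 5% DMSO; controls lacking substrate or enzyme; luminescent end-point.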
# Pol iota inh: inhibitors of human DNA polymerase iota; Potency, µM (titrated, usually from 115 µM), without a hit: at the top dose activity, negative = inhibition, actives largely listed as inhibitors; Pol iota fluorescent replication assay, 10 min; AID 588590; actives 1% (n = 390,000); further: potency means the concentration at half of the fitted maximal effect
#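 Pol iota at 10 nM preincubated 15 min with compounds at room temperature; reaction started with fluorescent substrate, 50 nM final. Fluorescence read kinetically at 0 and 10 min; buffer-only wells as negative control.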
# POLK inh: inhibitors of human DNA polymerase kappa; purified Pol kappa, fluorescent DNA synthesis assay, 10 min; actives 0.53% (n = 400,000); Q9UBT6; Potency, µM (top dose mostly 107 µM), for the others: at the highest dose activity, negative = inhibition, usual class: inhibitors; further: potency means the concentration at half of the fitted maximal effect; on the % scale 0 is the no-effect control and ±100 the full control effect
#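 Pol kappa 10 nM + cpd, 15 min RT; start w/ substrate 50 nM final; fluorescence kinetic read, 0 and 10 min. Neg ctrl: buffer, no enzyme.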
# WRN inhibitor: blocks human WRN helicase. WRN helicase unwinding, fluorescent forked duplex, kinetic. Q14191. Potency, µM (titrated, usually from 114 µM), inactives show top-dose activity change, negative = inhibition, actives largely listed as inhibitors. AID 651768. actives 0.46% (n = 360,000); further: potency means the concentration at half of the fitted maximal effect; on the % scale 0 is the no-effect control and ±100 the full control effect; nearly all actives have a fitted effect of over 55% in size
#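 Fluorescence dequenching readout, ex 525 nm/em 598 nm, kinetic mode: forked duplex DNA (100 nM final) with adjacent fluorophore and quencher unwound by WRN (20 nM final) with 2 mM ATP. Compound preincubation 15 min, room temperature.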
# POLB inh: blocks human DNA polymerase beta activity | Pol beta primer extension/strand displacement, fluorescence kinetic | Potency, µM (doses to about 114 µM), without a hit: at the top dose activity change, negative = inhibition, actives largely listed as inhibitors | actives 1.3% (n = 340,000); further: potency means the concentration at half of the fitted maximal effect; on the % scale 0 is the no-effect control and ±100 the full control effect
#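 Curves were derived by four-parameter Hill fits of normalized qHTS data. The kinetic fluorescent primer-extension read was taken at 0 and 10 min after 50 nM substrate, following a 15 min room-temperature preincubation of 10 nM enzyme with compounds.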
# POLH inh: DNA polymerase eta (human) inhibition; Q9Y253; recombinant Pol eta, fluorescent DNA replication assay; Potency, µM (doses to about 114 µM), inactives show top-dose activity change, negative = inhibition, actives largely listed as inhibitors; actives 1.2% (n = 390,000); AID 588591; further: potency means the concentration at half of the fitted maximal effect; on the % scale 0 is the no-effect control and ±100 the full control effect
#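 Pol eta at 10 nM preincubated with compounds 15 min at room temperature; reaction started with fluorescent substrate (50 nM final) and read kinetically at 0 and 10 min.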
# Numbers without * were called inactive; ? = inconclusive; . = no result shown; [ ] = remark or other dose. Rows were chosen to be rich in hits. Some 2.8% of all compounds tested hit in one or more screens of this group. Unless noted, the call rests on the fitted dose curve; in most records, active means well fitted curve in the direction sought with a large enough effect; inconclusive means small, poorly fitted or top-dose-only effect, or another doubt; inactive means no such curve, though single readings can be large; an effect the other way counts as inactive or inconclusive.
SMILES,PI5P4Ka inh,Pol iota inh,POLK inh,WRN inhibitor,POLB inh,POLH inh
Cc1ccc(-n2c(=O)c3c(c4cc(C)ccc4n3C)n(CC(=O)NCc3ccccc3)c2=O)cc1,.,-11%,-6%,.,0%,-7%
CCOC(=O)CCSCC(=O)Nc1nnc(C)s1,2,-19%,3%,-2%,9%,-6%
Cc1cc(C)cc(Nc2nc3c(S(=O)(=O)c4cccc(Cl)c4)nnn3c3ccsc23)c1,.,14%,1%,.,1%,-16%
O=C(O)/C=C/c1ccc(S(=O)(=O)NCc2ccco2)cc1,6,-22%,-23%,-5%[11.6 µM],-29%,35µM*
Cc1ccc(NC(=O)CC(C)S(=O)(=O)c2ccc3c(c2)NC(=O)CO3)cc1Cl (stereo not given),.,32%,-12%,.,3%,-22%
Cc1nc2c(C(=O)NCc3ccc(F)cc3)c[nH]n2c(=O)c1Cl,.,-23%[58.9 µM],-11%,-17%,6%,-5%
CCCOC(=O)c1cc(-c2ccc(C=O)o2)ccc1Cl,-12,-10%,-3%,-22%,23%,-11%
C=CCn1c(SCc2ccc(Br)cc2F)nc2cc(C(=O)O)ccc2c1=O,-61*,?,-2%,-9%,-15%,1%
O=C(O)/C=C/C(=O)Nc1cccc2cccnc12,-3,-4%,1%,1%,10%,-13%
Cc1ccc(CNC(=O)CSc2ncc(S(=O)(=O)c3ccc(C)c(Cl)c3)c(=O)[nH]2)cc1,.,-8%,-8%[60.1 µM],.,-12%,-9%
CCOC(=O)c1cc2c(=O)n3ccccc3nc2n(Cc2ccco2)c1=NC(=O)c1ccccc1OCC,-10,?,-4%,-10%,1%,-8%
CCOc1ccc(CNC(=O)CCCn2c(=O)c3cccn3c3ccccc32)cc1,.,-6%,-6%,.,-26%,-1%
O=c1cc(-c2cccc(O)c2)oc2c(O)c(O)ccc12,.,.,2.8µM*,.,.,.
S=c1[nH]nc(-c2cc(-c3ccccc3)n[nH]2)n1/N=C/c1ccccc1,-9,0%,-18%,-5%,2%,-1%
[O-]c1c[n+](-c2ccc(-[n+]3cc([O-])on3)cc2)no1,-56*,?,-30%,-5%[11.6 µM],7.1µM*,45µM*
CCN(CC)c1ccc(C(=O)O)cc1,7,-6%,-6%,-5%,-3%,-3%
O=[N+]([O-])c1ccc2c(c1)C=CC2,.,79µM*,79µM*,.,.,.
CCC(=O)Nc1ccccc1-c1nc2ccccc2n(CC(=O)c2ccc(C)c(C)c2)c1=O,.,21%,-16%,.,2%,-2%
COc1cc(O)c(C(CC(=O)N2CCCCC2)c2ccc3c(c2)OCO3)c(OC)c1 (stereo not given),1,-2%,15%,9%,11%,-11%
Cc1ccc(-c2csc(N3N=C(c4ccccc4)/C(=C\c4ccc(N(C)C)cc4)C3=O)n2)cc1,.,.,.,.,50µM*,.
COc1ccc(C(=O)CCc2ccccc2)c(O)c1,11,66%,0%,-2%,.,-11%
CN(Cc1ccccc1)C(=O)c1c[nH]c2ccc(S(=O)(=O)Nc3ccccc3F)cc2c1=O,.,-32%,?,.,25µM*,?
CCOc1ccc2c(=O)c(Oc3ccccc3OCC)coc2c1,4,89µM*,-14%,5%,-17%,-6%
Cc1cc(C)cc(C(=O)NCC(=O)OCC(=O)N2c3ccccc3NC(=O)C2(C)C)c1,-6,-26%,-2%,-3%,14µM*,-12%
CCC(C(=O)NCc1ccco1)n1nc(-c2ccc(OC)cc2)ccc1=O (stereo not given),?,?,?,-6%[11.6 µM],45µM*,?
C/C(=N\NC(=O)c1cc(O)ccc1O)c1cccc(NC(=O)c2ccc(Cl)cc2)c1,-82*,20µM*,50µM*,40µM*,45µM*,22µM*
CCCCOc1ccc(C(=O)NCCc2sc(-c3cccc(F)c3)nc2C)cc1,.,-5%,-9%[60.1 µM],.,11%,-9%
CCCN(CCC)CCNC(=O)C1CCN(c2nc3ccc(CC)cc3s2)CC1,.,8%,-1%,.,-2%,-14%
Cc1cccc(N=C2NC(=O)/C(=C/c3cccn3C)S2)c1C,-72*,?,-18%,-8%,2%,-24%
